Data on 40 molecules can be found in PubChem BioAssay (Tox21).

Active and inactive are the calls of the source. Calls follow the shape of the dose curve; as a rule, active = well fitted curve in the direction sought with a large enough effect in the repeat runs; inconclusive = weak or mixed curves; inactive = flat fitted curve, though single readings scatter.

The assay in a line: qHTS assay to test for compound auto fluorescence at 590 nm (red) in HEK293 cell free culture (AID 720683). Particulars: cell-free medium autofluorescence, Ex540/Em590 red; series mostly up to 91.3 µM. The source says:
U.S. Tox21 Program National Center for Advancing Translational Sciences [NCATS] NIH Chemical Genomics Center [NCGC] U.S. Environmental Protection Agency [EPA] National Institutes of Environmental Health Sciences [NIEHS] National Toxicology Program [NTP] U.S. Food and Drug Administration [FDA] Tox21 Assay Overview: Compound auto fluorescence often interferes with screening of the compound library against various biological targets and signaling pathways. Some of these compounds may have fluorophoric properties. Such properties may interfere with the assay outputs resulting in false positives and/or negatives. To decrease such complications and ensure the compound activities are relevant in terms of biological response, the Tox21 10K compound library was screened for auto fluorescence. From the fluorophores used as reporter signals in our screening assays, the auto fluorescence equivalencies of compounds against three fluorophores have been evaluated: Triamterene, Fluorescein and Rose Bengal sodium for blue, green and red fluorescence, respectively. The fluorescence intensities were measured using Excitation/Emission wavelengths at 405/460nm, 485/535nm and 540/590nm for blue, green and red labels, respectively. This assay includes the red fluorescence data.
Tox21 Assay Protocol Summary: 5 uL of culture medium (DMEM containing 10% FBS) per well was dispensed into black wall/clear bottom 1536-well plates using a Multidrop Combi Dispenser (ThermoFisher Scientific, Waltham, MA). After 23 nL compound or DMSO vehicle was transferred into assay plate by a pintool work station (Kalypsys, San Diego, CA), fluorescence intensities in the assay plates were measured by an Envision (PerkinElmer, Shelton, CT) plate reader using three labels for measuring blue, green and red fluorescence at […] 460, 535 and 590nm respectively.
For orientation: In qHTS, concentration-response curves come from the screen itself.
Consider `O=C(CCl)c1ccccc1`, for which the result was inactive.

Regarding `O=P(Oc1ccccc1)(Oc1ccccc1)Oc1ccccc1`, the molecule was classed as inactive.

For the molecule `ClC1C(Cl)C(Cl)C(Cl)C(Cl)C1Cl` (stereo not given), the call was inactive.

Consider `COc1ccc(C(CN(C)C)C2(O)CCCCC2)cc1` (stereo not given), for which the result was inactive.

On to `O=C(NC(=O)c1c(F)cccc1F)Nc1ccc(Cl)cc1`, for which the molecule was called inactive.

With `C=CC(=O)OCCO`, the call was inactive.

Take `CCc1cccc(CC)c1N(COC)C(=O)CCl`: the result was inactive.

For `C=CCc1ccc2c(c1)OCO2`, the outcome was inactive.

For the molecule `Cc1ccc(OP(=O)(Oc2ccc(C)cc2)Oc2ccc(C)cc2)cc1`, the result was inactive.

`CCC(=O)O[C@H]1CC[C@H]2[C@@H]3CCC4=CC(=O)CC[C@]4(C)[C@H]3CC[C@]12C`: the outcome was inactive.

Take `O=C(Nc1ccc(Br)cc1)c1cc(Br)cc(Br)c1O`: the molecule was called inactive.

For the molecule `Nc1ccc(-c2ccc(N)c(N)c2)cc1N`, the molecule was called inactive.

For the molecule `NNC(=S)NN`, the molecule was classed as inactive.

Take `C1=Cc2cccc3cccc1c23`: the molecule was called inactive.

On to `Nc1ccncc1`, for which the outcome was inactive.

As to `CC(C)(C)c1ccccc1O`, the call was inactive.

Take `O=c1oc2ccccc2c(O)c1C(CC(O)c1ccc(-c2ccc(Br)cc2)cc1)c1ccccc1` (stereo not given): the call was inactive.

As for `c1ccc(-c2cccc(-c3ccccc3)c2)cc1`, the molecule was classed as inactive.

In the case of `CCOC(=O)C(C)OC(=O)c1cc(Oc2ccc(C(F)(F)F)cc2Cl)ccc1[N+](=O)[O-]` (stereo not given), the result was inactive.

On to `CCN(N=O)C(N)=O`, for which the molecule was called inactive.

Regarding `Cc1cc(C)cc(C)c1`, the call was inactive.

Turning to `O=C(O)C(F)(F)C(F)(F)C(F)(F)C(F)(F)C(F)(F)C(F)(F)C(F)(F)F`, the molecule was classed as inactive.

Take `CCCCCCOC(=O)c1ccccc1C(=O)OCCCCCC`: the molecule was classed as inactive.

With `Cc1cc(Cl)ccc1OCCCC(=O)O`, the molecule was called inactive.

On to `NNC(N)=S`, for which the call was inactive.

Regarding `CC(C)C(=O)OCC(C)(C)C(OC(=O)C(C)C)C(C)C` (stereo not given), the call was inactive.

In the case of `CC1(C)C(C=C(Cl)Cl)C1C(=O)OC(C#N)c1cccc(Oc2ccccc2)c1` (stereo not given), the molecule was called inactive.

As for `COc1ccc(C=O)cc1`, the result was inactive.

In the case of `CC(C)NC(C)C`, the outcome was inactive.

Take `CCCCCCCCC(=O)NCc1ccc(O)c(OC)c1`: the molecule was called inactive.

Turning to `Oc1cc(Cl)ccc1Oc1ccc(Cl)cc1Cl`, the molecule was classed as inactive.

As for `CCCCCCCCCCCOC(=O)c1ccccc1C(=O)OCCCCCCCCCCC`, the call was inactive.

On to `Oc1cc(Cl)c(Cl)cc1Cl`, for which the outcome was inactive.

As for `CCC(C)c1ccc(O)cc1` (stereo not given), the call was inactive.

Turning to `COP(=O)(OC)OC`, the outcome was inactive.

As to `CCN(CC)N=O`, the call was inactive.

On to `CCOCN(C(=O)CCl)c1c(C)cccc1CC`, for which the molecule was called inactive.

For `c1cc(OCC2CO2)ccc1Cc1ccc(OCC2CO2)cc1` (stereo not given), the result was inactive.

For `Oc1cc(Cl)ccc1Cl`, the molecule was classed as inactive.

As to `Nc1cccnc1`, the outcome was inactive.
